# Assay outcomes deposited in PubChem BioAssay by National Center for Advancing Translational Sciences (NCATS).
# Rows were chosen to be rich in hits. Some 11% of all compounds tested hit in one or more screens of this group.
# HCV inhibitor = blocks hepatitis C virus. Huh7.5.1 HCVcc-Cre infection, luciferase reporter, 44 h. Potency, µM (titrated, usually from 41.8 µM), for inactives: top-dose activity change, negative = inhibition, usual class: inhibitors. hit rate 3.4% among 340,000
#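 After 44 h co-culture of compound, cells and HCVcc-Cre (~0.5 moi), substrate is added for 15 min at room temperature and luciferase measured over 15 sec. Cells were seeded at 1,000/well and pre-cultured 4 h.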
# Pf growth 96h = P. falciparum growth inhibition at 96 hours | P. falciparum luciferase reporter growth, 96 h | Potency, µM (doses to about 28.7 µM), for the others: at the highest dose activity change, negative = inhibition, hits mostly inhibitors | hit rate 6.9% among 320,000 | AID 504834
#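 P. falciparum expressing integrated firefly luciferase, in erythrocytes at 2% hematocrit, 0.05% parasitemia, incubated with compounds 96 h at 37 C, 5% CO2. Growth inhibition read as loss of luminescence; two-generation exposure targets delayed-death apicoplast inhibitors.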
# Pf growth 48h = inhibits P. falciparum growth in the first generation, 48 h; Potency, µM (titrated, usually from 28.7 µM), inactives show at the highest dose activity change, negative = inhibition, usual class: inhibitors; hit rate 5.9% among 310,000; P. falciparum luciferase growth in erythrocytes, 48 h; AID 504832
#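 Read-out is firefly luciferase luminescence from an integrated reporter in P. falciparum, so falling signal marks reduced parasite growth. Infected erythrocytes were at 2% hematocrit and 0.1% parasitemia (final) in Albumax-supplemented RPMI 1640.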
# AmpC no deterg = blocks E. coli AmpC beta-lactamase in detergent-free assay; AmpC nitrocefin hydrolysis, absorbance 480 nm, 0.0001% Triton; AID 485341; P00811; Potency, µM (doses to about 57.1 µM), inactives show at the top dose activity change, negative = inhibition, actives largely listed as inhibitors; hit rate 0.52% among 330,000;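 also: plate controls were no compound for no effect and no enzyme for full effect; nearly all actives have a fitted effect of over 20% in size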
# Target sequence (P00811 whole entry, looked up): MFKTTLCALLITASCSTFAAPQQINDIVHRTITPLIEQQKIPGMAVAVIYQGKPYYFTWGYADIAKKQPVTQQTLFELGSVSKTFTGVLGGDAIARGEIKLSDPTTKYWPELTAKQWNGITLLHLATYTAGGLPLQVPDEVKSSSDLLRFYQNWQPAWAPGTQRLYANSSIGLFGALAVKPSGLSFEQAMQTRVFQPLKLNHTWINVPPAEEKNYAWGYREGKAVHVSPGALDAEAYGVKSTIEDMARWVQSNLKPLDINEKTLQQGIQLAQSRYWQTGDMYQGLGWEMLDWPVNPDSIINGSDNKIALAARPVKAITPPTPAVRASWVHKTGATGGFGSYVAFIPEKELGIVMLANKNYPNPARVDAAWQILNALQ
#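 20 mM phosphate pH 7.0 + 0.01% (detergent screen) or 0.0001% Triton X-100; 5.3 nM AmpC reagent; cpd preinc 15 min RT; nitrocefin (800 uM stock) to start; A480 q20 s × 4 min; Activity was normalised to no-enzyme and no-compound control wells.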
# AmpC inh detg = AmpC beta-lactamase inhibition with detergent present; P00811; AmpC hydrolysis of nitrocefin, absorbance 480 nm, 0.01% Triton; hit rate 0.041% among 370,000; AID 485294; Potency, µM (series often up to 114 µM), inactives show at the top dose activity change, negative = inhibition, most hits filed as inhibitors;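 also: 0% = no-compound wells and -100% = no-enzyme wells; nearly all actives have a fitted effect of over 25% in size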
#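 20 mM phosphate pH 7.0 + 0.01% (detergent screen) or 0.0001% Triton X-100; 5.3 nM AmpC reagent; cpd preinc 15 min RT; nitrocefin (800 uM stock) to start; A480 q20 s × 4 min; Activity was normalised to no-enzyme and no-compound control wells.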
# AMA1 RON2 block = AMA1-RON2 (P. falciparum) interaction inhibition | AlphaScreen AMA1-biotinylated RON2 peptide binding | Potency, µM (highest dose often 58.2 µM), inactives show at the highest dose activity change, negative = inhibition, most hits filed as inhibitors | AID 720542 | hit rate 0.2% among 360,000;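 also: 0% = vehicle wells and -100% = peptide control; nearly all actives have a fitted effect of over 45% in size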
#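 AMA1 (3D7) with his tag at 25 nM final met compounds first, then biotinylated RON2 peptide at 25 nM; detection used donor plus acceptor beads, 10 µg/mL apiece, read by AlphaScreen after 30 min at room temperature.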
# * marks the source's active call; other numbers are inactive results; ? = inconclusive; · = no result shown; [ ] = remark or other dose. Calls follow the shape of the dose curve; as a rule, active = well fitted curve in the direction sought with a large enough effect; inconclusive = small, poorly fitted or top-dose-only effect, or another doubt; inactive = no such curve, though single readings can be large; an effect the other way counts as inactive or inconclusive. Unless noted, % is scaled to controls: 0 for no effect and ±100 for the full control effect; potency is read from the fitted curve at half-maximal effect.
SMILES,HCV inhibitor,Pf growth 96h,Pf growth 48h,AmpC no deterg,AmpC inh detg,AMA1 RON2 block
NC(=S)N/N=C/c1ccc(-c2cc(Cl)c(Cl)cc2Cl)o1,-20%,?,?,20µM*,0%,64%
COc1ccccc1N1CCN(S(=O)(=O)c2cc3[nH]c(=O)c(=O)[nH]c3cc2C)CC1,14%,?,9.3µM*,-21%,2%,1%
O=C(Nc1ccc2c(c1)N(Cc1ccccc1)C(=O)c1ccccc1S2)NC1CC1,9%,12µM*,6.6µM*,-23%,4%,-11%
Cn1cc(C(=O)NC2CCCCCCC2)c(=O)c2cc(S(=O)(=O)N3CCCC3)ccc21,12%,8.3µM*,?,-14%,-7%,-2%
COc1ccc(COc2cc(-c3cccc(OC)c3)nc3ccc(NC(=O)c4ccc(N(C)C)cc4)cc23)cc1,?,2.9µM*,2.3µM*,4%,4%,0%
CCC(C)c1ccccc1N1CC(C(=O)N2CCN(S(=O)(=O)c3ccccc3Br)CC2)CC1=O (stereo unspecified),-12%,12µM*,?,245%,?,19%
COc1ccccc1-c1nc(CNC(=O)Nc2ccccc2)c(C)o1,·,·,·,·,-4%,·
Cc1ccc(S(=O)(=O)Cn2nnnc2CN(Cc2ccco2)Cc2cccs2)cc1,4%,18%,10µM*,-9%,-1%,-10%
O=C(NCCCN1CCN(c2ccccc2)CC1)c1nnc(Cc2ccc(F)cc2)o1,·,·,·,·,23%,·
O=C(NCc1ccccc1)C(c1ccc(F)cc1)N(Cc1cccs1)C(=O)c1cnccn1 (stereo unspecified),5%,-13%,-10%,26%,-15%,3%
CCc1cccc(C)c1NC(=S)NCC1CCN(c2ccc(OC)cc2)C1 (stereo unspecified),-13%,-4%,3.3µM*,-6%,2%,-20%
Cc1ccc(NC(=O)c2oc3ccc(S(=O)(=O)N(C)C4CCCCC4)cc3c2C)c(C)c1,·,·,·,·,11%,·
Cc1c(Cc2ccccc2)c(=O)oc2c(C)c(OCC(=O)Nc3ccc(C#N)cc3)ccc12,-3%,2.1µM*,?,-21%,-7%,16%
CCOC(=O)c1c(NC(=O)CC)sc2c1CCN(Cc1ccccc1)C2,11µM*,14%,?,57%,-4%,-9%
O=C1Nc2ccccc2C12OC1CCCCC1O2 (stereo unspecified),7%,3.7µM*,12µM*,-17%,-7%,0%
O=C(Cc1cccc2ccccc12)N/N=C/c1ccc(OC(=O)/C=C/c2ccco2)cc1,?,?,12µM*,35µM*,?,30%
CCOc1cc(C(=O)N=c2sccn2C)cc(Br)c1OC,?,7.4µM*,?,129%,-17%,0%
COc1ccc(OC)c(/C=C/C(=O)N2CCCc3ccccc32)c1,10µM*,?,-7%,15%,?,?
COc1cc(NC(=O)CCc2c(C)nn(-c3ccc4nncn4n3)c2C)cc(OC)c1OC,·,·,·,·,4%,·
